# Assay outcomes as filed in PubChem.
# A selection: hits, their analogues and other compounds. The true share with any hit is near 10%.
# FLuc inh = Photinus pyralis luciferase inhibition; P08659; 76,000 compounds, 2.5% hits; Potency, µM (series often up to 115 µM), hits mostly inhibitors; purified P. pyralis luciferase, luminescence, biochemical; note: % is set by controls: 0 for no effect and ±100 for the full control effect; nearly all actives have a fitted effect of over 65% in size
#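 Luminescence read by CCD imager after adding enzyme (10nM final) to wells holding compound, titrated in qHTS. Substrates 10uM each D-luciferin and ATP; buffer 50mM Tris acetate pH 7.5, 10mM Mg acetate, Tween-20, BSA.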
# hNpr1 antagonist = antagonists of human natriuretic peptide receptor Npr1. Potency, µM (doses to about 46.3 µM), for the others: top-dose activity change, negative = inhibition, hits mostly inhibitors. HEK293 hNpr1 GloSensor cGMP, ANP-stimulated luminescence. 76,000 compounds, 1.6% hits; calls by dose curve; note: % is set by controls: 0 for no effect and ±100 for the full control effect; nearly all actives have a fitted effect of over 60% in size
#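 HEK293 cells stably expressing human Npr1 and cGMP GloSensor pGS-40F, loaded 2 h with 2% GloSensor reagent, given compound 30 min at room temperature. Luminescence read before and 20 min after 0.1 nM hNppA.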
# GPT2 inhibitor = blocks human glutamate pyruvate transaminase 2; Q8TD30; Recombinant GPT2, coupled pyruvate oxidase/HRP Amplex Red fluorescence; Potency, µM (series often up to 57.7 µM), without a hit: at the highest dose activity change, negative = inhibition, most hits filed as inhibitors; 100,000 compounds, 0.25% hits; note: % is set by controls: 0 for no effect and ±100 for the full control effect; nearly all actives have a fitted effect of over 60% in size
# Target sequence (Q8TD30 whole entry, looked up): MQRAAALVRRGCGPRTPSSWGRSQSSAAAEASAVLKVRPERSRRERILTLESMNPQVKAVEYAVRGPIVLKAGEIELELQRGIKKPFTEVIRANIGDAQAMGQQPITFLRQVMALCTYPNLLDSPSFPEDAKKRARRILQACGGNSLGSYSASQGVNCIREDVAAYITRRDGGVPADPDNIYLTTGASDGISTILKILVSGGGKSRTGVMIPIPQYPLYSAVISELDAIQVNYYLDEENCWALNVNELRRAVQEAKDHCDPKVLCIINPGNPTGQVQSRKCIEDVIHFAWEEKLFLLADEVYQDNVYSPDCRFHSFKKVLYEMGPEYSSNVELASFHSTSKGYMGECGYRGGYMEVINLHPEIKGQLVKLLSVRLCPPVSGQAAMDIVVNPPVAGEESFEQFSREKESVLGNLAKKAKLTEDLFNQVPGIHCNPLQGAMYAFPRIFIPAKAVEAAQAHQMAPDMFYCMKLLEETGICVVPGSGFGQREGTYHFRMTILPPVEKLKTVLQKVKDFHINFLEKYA
#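 Recombinant GPT2 (10ng/uL) with 250uM a-KG and 2mM L-alanine, 30 min at room temperature, in HEPES pH 7.5 buffer. Pyruvate detected by pyruvate oxidase/HRP/Amplex Red fluorescence after 30 min in the dark; AOA (50uM) as positive control.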
# NIH3T3 tox = cytotoxic compounds in NIH 3T3 cells; NIH 3T3 viability, CellTiter-Glo ATP luminescence, 48-72 h; Potency, µM (highest dose often 96.7 µM), inactives show at the highest dose activity change, negative = cytotoxicity, actives largely listed as inhibitors; 94,000 compounds, 4.3% hits; note: % is set by controls: 0 for no effect and ±100 for the full control effect; nearly all actives have a fitted effect of over 55% in size
#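 NIH 3T3 cells at 400 cells/well received 23 nL of compound by pintool and were incubated 48 or 72 h at 37 °C. Viability was read as ATP-coupled CellTiter-Glo luminescence.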
# HEK cytotox = HEK 293 cell cytotoxicity. HEK 293 viability, ATP luminescence (CellTiter-Glo), 48-72 h. Potency, µM (doses to about 115 µM), inactives show at the top dose activity change, negative = cytotoxicity, usual class: inhibitors. 94,000 compounds, 6.6% hits. AID 1345083; note: % is set by controls: 0 for no effect and ±100 for the full control effect; nearly all actives have a fitted effect of over 60% in size
#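 250 HEK 293 cells/well; compound by pintool; incubated 48 or 72 hr at 37 degree Celsius; CellTiter-Glo added, 10 min RT, luminescence imaged.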
# Npr1 antag conf = hNpr1 antagonism, confirmation assay; Potency, µM (titrated, usually from 57.6 µM), without a hit: top-dose activity change, negative = inhibition, hits mostly inhibitors; shares compounds with hNpr1 antagonist; HEK293 hNpr1 cGMP GloSensor luminescence, ANP-stimulated; 1,400 compounds, 76% hits; calls by dose curve; note: nearly all actives have a fitted effect of over 70% in size
# Npr2 selectivity = antagonizes human Npr2, subtype selectivity check. shares compounds with hNpr1 antagonist. HEK293 hNpr2 GloSensor cGMP luminescence, CNP-stimulated. Potency, µM (highest dose often 57.6 µM), for the others: at the highest dose activity change, negative = inhibition, actives largely listed as inhibitors. 1,400 compounds, 67% hits. AID 1347046; calls by dose curve; note: nearly all actives have a fitted effect of over 70% in size
# FLuc counter = FLuc enzyme inhibition, Npr1 counter-screen; purified FLuc enzyme, luminescence, Km substrate; Potency, µM (titrated, usually from 57.6 µM), for inactives: at the top dose activity change, negative = inhibition, actives largely listed as inhibitors; shares compounds with hNpr1 antagonist; 1,400 compounds, 0.7% hits; note: series mostly up to about 58 µM; 0% is about no effect
# GloSensor cGMP = reduces cGMP signal in GloSensor control cells; shares compounds with hNpr1 antagonist; HEK293 GloSensor cGMP, SNP-stimulated, luminescence; Potency, µM (top dose mostly 57.6 µM), inactives show top-dose activity change, negative = inhibition, actives largely listed as inhibitors; 1,400 compounds, 69% hits; calls by dose curve; note: % is set by controls: 0 for no effect and ±100 for the full control effect; nearly all actives have a fitted effect of over 70% in size
# * = called active by the depositor; i = inactive; ? = inconclusive; / = no result shown; [ ] = remark or other dose. Unless noted, calls come from the whole dose curve; as a rule, active = well fitted curve in the direction sought with a large enough effect; inconclusive = small, poorly fitted or top-dose-only effect, or another doubt; inactive = no such curve, though single readings can be large; an effect the other way counts as inactive or inconclusive. Potency is the fitted concentration of half-maximal effect.
SMILES,FLuc inh,hNpr1 antagonist,GPT2 inhibitor,NIH3T3 tox,HEK cytotox,Npr1 antag conf,Npr2 selectivity,FLuc counter,GloSensor cGMP
CC1=C[C@@H](CNC(=O)C(C)C)[C@H](C(C)C)C[C@H]1Cc1nc2ncccc2[nH]1,i,-5.2%[70.6 µM],-9.3%[88.5 µM],?,-23.3%[172 µM],/,/,/,/
CC(C)OCCCNC(=O)c1cc(C2CC2)nc2onc(C3CCNCC3)c12,/,/,?,-0.1%,-5.8%,/,/,/,/
CN(Cc1cccc2cnccc12)C(=O)c1cc(COc2ccc(F)cc2F)on1,i,11.2µM*,i,?,?,24.3µM*,21.7µM*,-0.8%,19.3µM*
COc1ccc(-c2ccc3ncc(Nc4ccc5c(c4)OCO5)n3n2)cn1,i,-13.4%[70.6 µM],?,?,?,/,/,/,/
O=C(Nc1ccc(Oc2ccccc2)cc1)O[C@@H]1CO[C@H]2[C@@H]1OC[C@@H]2NC(=S)Nc1ccccc1,i,11.2µM*,i,?,?,9.68µM*,12.2µM*,-7.7%,6.85µM*
Cc1ccccc1Cn1cc(-c2ccncc2)cc1C(=O)N1CCN(C2CCCCC2)CC1,i,-2.7%,4.3%,?,?,/,/,/,/
Cn1ccc2c(C(=O)NCCc3ccccn3)nc(-c3cccc(N4CCOCC4)c3)cc21,i,0.7%,-2.5%,?,?,/,/,/,/
COc1cc(CN2CCC(C)(c3noc(C4CCOCC4)n3)CC2)cc(OC)c1,i,?,?,-7.6%,-3.7%,?,?,-0.2%,3.2%
CCc1cccc(NC(=O)c2ccc3c(c2)N(CC)C2CCCCN2C3=O)c1 (stereo unspecified),i,0.0%,i,?,?,/,/,/,/
CNC(=O)c1cccc(NC(=O)c2nc(C(O)c3ccccc3F)oc2C)c1 (stereo unspecified),i,35.5µM*,-1.5%[88.5 µM],?,79.4µM*,31.4µM*,31.4µM*,1.8%[86.2 µM],31.4µM*
COc1ccc(CN2CC3(CCN(C(=O)Nc4cccc(C(F)(F)F)c4)CC3)C2=O)cc1,i,15.8µM*,-20.9%,?,?,?,?,0.1%,?
CC1CCCN(C(=O)c2cc3c(s2)CCN(C(=O)c2ccc(Cl)cc2)C3)C1 (stereo unspecified),i,-24.9%,-15.1%,?,44.7µM*,27.3µM*,27.3µM*,0.9%,24.3µM*
CCCOc1ccccc1C(=O)N1CCc2onc(-c3ccccc3)c2C1,i,?,i,?,?,?,?,2.1%,-23.0%
CN1C[C@@H](NC(=O)Nc2cccc(C#N)c2)C[C@H]1c1nc(-c2ccc(Cl)cc2)no1,i,25.1µM*,-35.3%[88.5 µM],39.8µM*,?,15.7µM*,25µM*,2.6%[86.2 µM],17.7µM*
CCN(Cc1cccc2cnccc12)CC1CCCN(CCc2cccc(F)c2)C1 (stereo unspecified),i,?,-6.6%,39.8µM*,17.8µM*,24.3µM*,19.3µM*,-2.4%,-0.5%
CC(C)(C)OC(=O)N1CC(c2cncnc2)C1,/,/,-2.0%[88.5 µM],i,i,/,/,/,/
COCc1nc(-c2ccc(OC3CCN(C(=O)CCc4ccc(OC)cc4)C3)cc2)no1 (stereo unspecified),i,14.1µM*,1.6%,?,?,27.3µM*,27.3µM*,-4.2%,?
COc1ccc(-c2cc(C[C@@H]3CC[C@H](O)[C@@H](CN(C)C)O3)no2)cc1,?,-29.3%[70.6 µM],2.1%[88.5 µM],-15.8%[174 µM],-7.4%[172 µM],/,/,/,/
COCc1nc(-c2ccc(OC3CCN(Cc4ccc(C(F)(F)F)cc4)C3)cc2)no1 (stereo unspecified),i,7.94µM*,i,?,?,8.62µM*,10.9µM*,2.5%,7.69µM*
Cc1ccc(NC(=O)N2CCC(CCNC(=O)C(C)C)CC2)cc1F,?,4.0%,i,-6.5%,-6.3%,/,/,/,/
CCN1c2cc(C(=O)N3CCN(c4cccc(C)c4)CC3)ccc2C(=O)N2CCCCC21 (stereo unspecified),i,-1.0%,i,?,?,/,/,/,/
COc1ccc(-c2nn(-c3ccc(C)cc3C)c(OC(C)=O)c2-c2ccc(NC(C)=O)cc2)c(OC)c1,i,-13.3%,?,?,-29.5%,/,/,/,/
O=C1NCc2cc(-c3cc4c(ccn4Cc4ccncc4)c(N4CCOCC4)n3)ccc21,i,-13.7%[70.6 µM],i,?,?,/,/,/,/
CCOCCNC(=O)C1CCCN(c2nccc(Nc3ccccc3F)n2)C1 (stereo unspecified),/,/,1.9%,?,?,/,/,/,/
O=C(Nc1ccc(F)cc1)c1cc2n(n1)CC(c1ccc3c(c1)OCO3)OC2 (stereo unspecified),i,12.6µM*,-24.3%,?,?,21.7µM*,34.3µM*,-15.6%,?
CN1CC2(CCCN(CC3CC3)C2)c2cc(C(=O)NCCc3ccccn3)ccc21 (stereo unspecified),i,-14.0%[70.6 µM],i,-20.1%[138 µM],?,/,/,/,/
COc1cccc(CN2CCOc3ccc(C(=O)NCc4ccccc4F)cc3C2)n1,i,-14.0%,i,?,?,/,/,/,/
O=C(CCc1ccccc1)N1CC(Oc2ccc(-c3noc(C4CC4)n3)cc2)C1,i,14.1µM*,i,?,28.2µM*,15.3µM*,17.2µM*,2.0%,15.3µM*
COc1cccc(S(=O)(=O)N2CCn3ncc(C(=O)NCc4ccc(Cl)nc4)c3C2)c1,/,/,-23.8%,?,-3.8%,/,/,/,/
CC(C)Oc1ccc(C(=O)N[C@H](CNC(=O)CN(C)C)Cc2ccc(-c3cn4cccc([C@H](C)O)c4n3)cc2)cc1Cl,/,/,i,/,/,/,/,/,/
